HSF1 activator: increases HSF-1 driven luciferase reporter signal. activation, % at 9 µM. NIH3T3-HGL HSF-1 luciferase reporter, MG132, 8 h; 100% = twice DMSO control signal. 300,000 compounds, 1.7% hits;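 active = mean replicate activation of at least 50% with a set share of replicates each reaching 50%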;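 also: 0% = median of the neutral control wells and 100% = twice that signal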
AHR act: activates the human aryl hydrocarbon receptor; AHR-responsive luciferase reporter cells, luminescence; activation, % at 5 µM; 320,000 compounds, 2.5% hits; in the data active = activation above about 47%;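 also: 0% = vehicle wells and 100% = reference agonist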
FXN GAA850 act: frataxin GAA850 promoter activation; HEK293 lucGAA850 FXN promoter luciferase reporter, 24 h; percent of 10 µM SAHA response; AID 540364; 360,000 compounds, 0.56% hits; activation, % at 6 µM;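 active = activation above the average of all compounds screened plus 3 SD, cutoff fixed separately per campaign, cut at about 7.5% in these data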;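 also: 0% = DMSO wells and 100% = 10 µM SAHA wells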
HSP90 inh: blocks HSP90-mediated luciferase refolding in reticulocyte lysate. Rabbit reticulocyte lysate, luciferase refolding luminescence, 3 h. AID 1789. 290,000 compounds, 0.91% hits. inhibition, % at 5.6 µM;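 active = inhibition above the screen-wide mean plus 3 SD, computed separately per campaign, cut at about 16% in these data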;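 also: 0% = DMSO wells and 100% = 60 µM geldanamycin wells; inhibitors lower the luminescence because luciferase stays unfolded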
DAX1 inh: inhibitors of human orphan nuclear receptor DAX1 (NR0B1); inhibition, % at 6.75 µM; P51843; HEK293 Gal4-DAX1 luciferase reporter, luminescence; 340,000 compounds, 0.99% hits;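 active = inhibition above the mean over all tested compounds plus 3 SD, cut at about 4.2% in these data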;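 also: 0% = DAX1-transfected cells with DMSO and 100% = empty-vector control cells with DMSO; inhibition shows as a rise in luminescence from relieved DAX1 repression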
Target sequence (P51843 207-470 limits assumed): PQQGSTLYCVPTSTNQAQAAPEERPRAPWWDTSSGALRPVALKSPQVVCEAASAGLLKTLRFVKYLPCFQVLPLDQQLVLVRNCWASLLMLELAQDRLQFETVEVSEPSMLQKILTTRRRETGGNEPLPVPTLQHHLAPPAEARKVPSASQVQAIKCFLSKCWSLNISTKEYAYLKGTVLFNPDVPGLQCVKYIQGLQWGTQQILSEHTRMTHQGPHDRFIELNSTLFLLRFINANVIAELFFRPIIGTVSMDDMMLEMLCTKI
HSF1 inhib: HSF1 inhibition; NIH3T3-HGL HSE-luciferase, MG132-induced, luminescence 8 h; stronger effect = lower value; 300,000 compounds, 0.77% hits; activity change, negative = inhibition, % at 7.5 µM (by protocol);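 active = more than half of replicate wells show activity change below -50%, luminescence cut by over half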;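 also: luciferase reports HSF-1 transcriptional activity via heat shock element; 0% = median of DMSO wells and -100% = zero luminescence signal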
Active calls of the source: *; . = no result shown. Sampled rows, rich in hits. Any-hit rate of the full collection: about 5.9%.

SMILES	HSF1 activator	AHR act	FXN GAA850 act	HSP90 inh	DAX1 inh	HSF1 inhib
CCOC(=O)CC(=O)CSc1nc2ccc(C)cc2cc1C#N	.	9	6	-2	6.7*	.
CC(=O)Nc1cccc(NC(=O)COc2ccc3c(c2)OCO3)c1	56*	3	2	1	0	26
O=C(c1ccccc1NS(=O)(=O)c1ccccc1[N+](=O)[O-])N1CCCC1	-23	0	-1	0	1	-8
CC(=O)c1cccc(Nc2ncnc3ccc(Br)cc23)c1	-16	74*	-4	2	-2	-13
CC(C)(C)C(=O)Cn1ncc(N2CCCC2)c(Br)c1=O	21	42	1	-1	2	12
CCOC(=O)Cc1cc(-c2ccccc2)nc2ccc3ccccc3c12	1	93*	3	0	0	2
CCN(CC)S(=O)(=O)c1ccc2c(c1)c(=O)c(C(=O)N1CCN(c3ccccn3)CC1)cn2C	4	7	0	-2	0	-9
CC(=O)N1N=C(c2ccc(C)cc2)OC1c1ccc(C(C)C)cc1 (stereo unspecified)	-10	11	7	-4	4.5*	-1
CCCn1c(Nc2nc3ccccc3n2C)nc2ccccc21	-14	3	-1	4	1	0
CCCCn1c(N)c(N(CCOC)C(=O)c2cccc(S(=O)(=O)N(CC)c3ccccc3)c2)c(=O)[nH]c1=O	-1	3	0	.	0	-2
Clc1ccc2nncn2n1	2	-2	2	-2	-2	-5
CCn1c2ccccc2c2nnc(SCc3ccccc3)nc21	6	63*	5	-7	-1	4
COc1ccc(CCNC(=O)CN(c2ccc(OC)c(OC)c2)S(C)(=O)=O)cc1OC	-73	0	-3	3	1	-66*
Cc1cccn2cc(-c3ccccc3)nc12	69*	38	3	8	3	30
CC(CNC1CCCCC1)OC(=O)c1ccc([N+](=O)[O-])cc1 (stereo unspecified)	3	.	0	.	0	3
COCOCCn1cc(CN2CCS(=O)(=O)N(Cc3ccc(-c4ccc(F)cc4)cc3)C(C(C)C)C2=O)nn1 (stereo unspecified)	.	.	-2	.	0	.
NC(=O)c1ccccc1NC(=O)CC1(CC(=O)O)CCCC1	18	-1	1	4	1	-4
O=C(O)c1cccc(COc2ccc(CO)cc2Cl)c1	-93	-3	-5	.	-6	-91*
COc1ccc(OC)c(S(=O)(=O)N2CCC(C(=O)NC3CCCCC3)CC2)c1	3	0	1	-3	0	5
COc1cccc(NC(=O)c2ccccc2Br)c1	28	3	2	-1	2	-3
COc1ccc(C2Nc3cccc4cccc(c34)N2)cc1	-6	29	5	7	0	4
Cc1nc2ccccn2c1-c1ccnn1S(=O)(=O)c1ccc(F)cc1	-71	2	0	1	-1	-67*
CCOC(=O)N/N=C\c1ccc(OC(=O)c2ccco2)cc1	-4	2	2	-3	1	0
COc1ccc(N2CC(C(=O)Nc3nnc(C4CCCCC4)s3)CC2=O)cc1 (stereo unspecified)	-70	-1	1	0	1	-62*
COc1ccc(CC(=O)Nc2cc(C)on2)cc1	-93	2	0	-3	0	-91*
SMILES	HSF1 activator	AHR act	FXN GAA850 act	HSP90 inh	DAX1 inh	HSF1 inhib
CC(=O)Nc1ccc(NC(=O)c2ccccc2N(C)S(=O)(=O)c2ccc(C)cc2)cc1	4	-1	2	-5	-1	-7
CS(=O)(=O)Nc1cccc(C2=NN(C(=O)CCCC(=O)O)C(c3cccs3)C2)c1 (stereo unspecified)	63*	1	0	4	0	18
COc1cccc(-c2nnn(CC(=O)O)n2)c1	-8	-1	2	3	2	-9
O=C(COc1ccc2c(c1)OCO2)Nc1nncs1	32	69*	4	0	1	-1
CC(=O)Nc1ccc(S(=O)(=O)NNC(=O)c2cccc3ccccc23)cc1	0	7	-3	-2	-1	-1
O=C(c1cc(Cl)cc(Cl)c1)N1CCN(c2cc(C(F)(F)F)nc3ccccc23)CC1	-3	-1	3	1	.	6
COc1ccc(N(CC(=O)NCCC2=CCCCC2)S(=O)(=O)c2ccccc2)cc1	97*	4	6	-2	-1	45
O=C(CSc1nc2c(cnn2-c2ccccc2)c(=O)[nH]1)NC1CCS(=O)(=O)C1 (stereo unspecified)	-2	0	0	0	5.7*	1
CCOCCCNC(=S)N1CCC(C(=O)c2ccc3c(c2)OCCO3)CC1	22	2	-2	-5	0	8
Cc1cc(C(=O)NNCc2ccccc2)no1	.	-3	1	.	-1	.
S=C(Nc1ccc2nsnc2c1)NC1CCCCC1	82*	8	1	7	2	31
Cc1c(C(=O)NCc2ccccn2)sc2nc(-c3ccc(F)cc3)cn12	6	-11	2	3	-1	-1
Cc1ccc(CNC(=O)CC(C)S(=O)(=O)c2ccc3c(c2)NC(=O)CS3)o1 (stereo unspecified)	-1	1	1	-1	1	-6
Cc1cc2nccc(-c3ccccn3)n2n1	12	5	0	2	1	5
O=C(Nc1ccc(C(O)c2ccccc2)cc1)[C@@H]1O[C@H](CO)[C@H](O)[C@H](O)[C@H]1O (stereo partly specified)	.	.	0	.	.	.
CC1=C(C(=O)N2CCOCC2)CC(CC(=O)NCCCCc2ccccc2)C(=O)N1Cc1ccc(C(C)(C)C)cc1 (stereo unspecified)	.	.	-1	.	0	.
COc1cccc(Sc2ccccc2/C=N/NC(N)=O)c1	57*	6	-3	0	-4	20
O=c1oc2ccccc2c(Nc2cc3ccccc3cc2O)c1[N+](=O)[O-]	-27	63*	1	12	-3	-19
c1ccc(-c2ncc(-c3ccn[nH]3)s2)cc1	53*	-3	2	1	0	30
CS(=O)(=O)c1ccc(Nc2nc(C(N)c3ccccc3)cs2)cc1 (stereo unspecified)	.	.	-1	.	.	.
COc1ccc(Nc2nccc(-c3ccc([N+](=O)[O-])cc3)n2)cc1	19	61*	-1	6	0	2
COc1ccccc1Nc1nc(-c2sc(NC(=O)c3ccco3)nc2C)cs1	3	79*	-4	12	-1	-2
COc1ccc(C(=O)Nc2c(O)ccc3ccccc23)cc1OC	13	53*	2	.	0	-5
CCOC(=O)c1cnc(SCC(=O)c2ccc(Cl)cc2)nc1N	-14	3	0	4	0	-6
CC1CCCCC1NC(=O)CN1C(=O)NC(C)(c2cc(F)ccc2F)C1=O (stereo unspecified)	.	-1	-1	.	1	.
